Laboratory results from PubChem BioAssay (NCI).
The panel holds about 83,000 compounds, 20% with a hit somewhere; the sample as a whole holds those more often.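 A percent growth of 40 corresponds to 60% growth inhibition; 0 means no net growth; -100 means all cells died. Active threshold: below 10.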 The source made the active and inactive calls.

How the values were obtained:
Experiment in all cases: NCI-60 one-dose screen, 48 h (100 = growth as untreated, 0 = no growth, -100 = all killed)
Conditions in all cases: 10 µM unless noted
T-47D breast = system: T-47D breast
BT-549 breast = system: BT-549 breast
MDA-MB-435 melanoma = system: MDA-MB-435 melanoma
SW-620 colon = system: SW-620 colon
MCF7 breast = system: MCF7 breast
HCT-116 colon = system: HCT-116 colon
HCC-2998 colon = system: HCC-2998 colon
KM12 colon = system: KM12 colon

Measured: growth

COc1ccc(/C=N/C2=C(C#N)C(c3ccc(N(C)C)cc3)c3ccc4ccccc4c3O2)cc1 (centres undefined)
active: MDA-MB-435 melanoma 4%
inactive: T-47D breast 72% | BT-549 breast 48.4% | SW-620 colon 46.1% | MCF7 breast 45% | HCT-116 colon 43.4% | HCC-2998 colon 96.3% | KM12 colon 44.1%

Cc1c(/C=C/[N+](=O)[O-])ccc2c1[nH]c1ccccc12
active: MDA-MB-435 melanoma -11.2% | MCF7 breast -11.9% | HCT-116 colon -97.8% | HCC-2998 colon -30.7%
inactive: T-47D breast 78.1% | BT-549 breast 59.2% | SW-620 colon 77.7% | KM12 colon 52.4%

CCOC(=O)c1c(C(=O)OCC)c2cc(-c3ccn4c(C(=O)c5ccccc5)c(C(=O)OCC)c(C(=O)OCC)c4c3)ccn2c1C(=O)c1ccccc1
inactive: T-47D breast 82.5% | BT-549 breast 93.4% | MDA-MB-435 melanoma 99.9% | SW-620 colon 105% | MCF7 breast 92.9% | HCT-116 colon 103% | HCC-2998 colon 95.2% | KM12 colon 87.7%

Cc1nn(-c2cc(=O)[nH]c3ccc(Cl)cc23)c(N)c1C#N
inactive: T-47D breast 97.1% | BT-549 breast 111% | MDA-MB-435 melanoma 103% | SW-620 colon 98.7% | MCF7 breast 92.3% | HCT-116 colon 101% | HCC-2998 colon 102% | KM12 colon 104%

O=C1CSC(=S)N1CCc1ccc(O)cc1
active: KM12 colon 8.84%
inactive: T-47D breast 38.1% | BT-549 breast 105% | MDA-MB-435 melanoma 65.8% | SW-620 colon 53.8% | MCF7 breast 37.6% | HCT-116 colon 71.5% | HCC-2998 colon 102%

COc1ccc(CCNc2nc3c(c(=O)n(Cc4ccc(Br)cc4)c(=O)n3C)n2C)cc1OC
inactive: T-47D breast 66.2% | BT-549 breast 86.5% | MDA-MB-435 melanoma 99.2% | SW-620 colon 99.5% | MCF7 breast 94.4% | HCT-116 colon 90.5% | HCC-2998 colon 101% | KM12 colon 100%

COc1cccc(-c2nc3sccn3c2-c2ccnc(NCCCNS(=O)(=O)c3cccc(Cl)c3)c2)c1
active: T-47D breast -4.56%
inactive: BT-549 breast 20.2% | MDA-MB-435 melanoma 37.4% | SW-620 colon 67.5% | MCF7 breast 44.4% | HCT-116 colon 34% | HCC-2998 colon 81.6% | KM12 colon 64.8%

CCN(CC)c1ccc2c(c1)Oc1nc(N)c(C#N)c(N)c1C2Sc1ccc(SC)cc1 (centres undefined)
active: T-47D breast -4.08% | BT-549 breast -80.4% | MDA-MB-435 melanoma -25.7% | SW-620 colon -70.7% | MCF7 breast -0.904% | HCT-116 colon -27.5% | HCC-2998 colon -72.2% | KM12 colon -74.5%

O=C(N/N=C/c1ccccc1O)c1ccccc1Nc1ccnc(C(F)(F)F)c1
active: MCF7 breast 8.24%
inactive: T-47D breast 19.4% | BT-549 breast 30.1% | MDA-MB-435 melanoma 32.4% | SW-620 colon 35% | HCT-116 colon 14.4% | HCC-2998 colon 46% | KM12 colon 32.4%

CC1(C)CC[C@]2(C(=O)Nc3ccccn3)CC[C@]3(C)C(=CC[C@@H]4[C@@]5(C)C/C(=C/c6cccnc6)C(=O)C(C)(C)[C@@H]5CC[C@]43C)[C@H]2C1
inactive: T-47D breast 12.8% | BT-549 breast 42.2% | MDA-MB-435 melanoma 38.3% | SW-620 colon 33.9% | MCF7 breast 11.4% | HCT-116 colon 11.4% | HCC-2998 colon 40.4% | KM12 colon 40.1%

C=C1C(=O)O[C@H]2[C@H]1CC/C(COC(=O)c1cc3cc(OC)ccc3[nH]1)=C\CC[C@@]1(C)O[C@@H]21
active: T-47D breast -60.6% | BT-549 breast -55.3% | MDA-MB-435 melanoma -91.9% | SW-620 colon -75.7% | MCF7 breast -61.3% | HCT-116 colon -94.8% | HCC-2998 colon -74.2% | KM12 colon -67.9%

C=CC(=O)Nc1cccc(-c2nc(SC)nc(NCCc3ccc(OC)c(OC)c3)c2C#N)c1
inactive: BT-549 breast 25% | MDA-MB-435 melanoma 24.2% | SW-620 colon 80.8% | MCF7 breast 16.5% | HCT-116 colon 31.4% | HCC-2998 colon 87.1% | KM12 colon 64.6%
active: T-47D breast 8.57%

CC1=C[C@H]2c3c(c(O)c(O)c4oc(-c5ccccc5)cc(=O)c34)[C@H](c3cc(O)c(O)c4oc(-c5ccccc5)cc(=O)c34)[C@H]2C(C)(C)C1
active: T-47D breast 4.7% | BT-549 breast 0.289% | MDA-MB-435 melanoma -32.9% | SW-620 colon 7.43% | MCF7 breast 9.62% | HCT-116 colon -56.3% | HCC-2998 colon 0.939% | KM12 colon -14.9%

Nc1n[nH]c2ccc([C@@H]3Nc4ccc5[nH]ncc5c4[C@H]4C5C=CC(C5)[C@@H]34)cc12 (some centres undefined)
active: BT-549 breast 3.98% | MDA-MB-435 melanoma -28.1% | HCT-116 colon 6.63%
inactive: T-47D breast 80% | SW-620 colon 22.8% | MCF7 breast 17.8% | HCC-2998 colon 14.3% | KM12 colon 10.4%

COc1cc2c(cc1-c1c(C)noc1C)ncc1nc(-c3ccccn3)n([C@H](C)COC(F)F)c12
inactive: T-47D breast 35.2% | BT-549 breast 57.7% | MDA-MB-435 melanoma 46.4% | SW-620 colon 65.1% | MCF7 breast 19.7% | HCT-116 colon 35.5% | HCC-2998 colon 49% | KM12 colon 47.4%

C#Cc1cccc(NC(=O)c2ccccc2NC(=O)CCl)c1
inactive: T-47D breast 77.7% [8.25 µM] | BT-549 breast 61.6% [8.25 µM] | MDA-MB-435 melanoma 89.9% [8.25 µM] | SW-620 colon 79.5% [8.25 µM] | MCF7 breast 67.9% [8.25 µM] | HCT-116 colon 49.4% [8.25 µM] | HCC-2998 colon 99.2% [8.25 µM] | KM12 colon 99.7% [8.25 µM]

CN1CCN(c2ccc(Nc3c4ccccc4nc4ccccc34)cc2)CC1
inactive: T-47D breast 102% | BT-549 breast 112% | MDA-MB-435 melanoma 110% | SW-620 colon 106% | MCF7 breast 99.1% | HCT-116 colon 104% | HCC-2998 colon 113% | KM12 colon 105%

O=C(O)c1ccc(N=CC(=O)c2ccc(-c3ccccc3)cc2)cc1
inactive: T-47D breast 100% | BT-549 breast 103% | MDA-MB-435 melanoma 103% | SW-620 colon 93.3% | MCF7 breast 97.6% | HCT-116 colon 97.9% | HCC-2998 colon 96.7% | KM12 colon 102%

COc1cc(/C=C/c2cc(/C=C/c3ccc(O)c(OC)c3)n(-c3c(Cl)cccc3Cl)c(=O)n2)ccc1O
active: MDA-MB-435 melanoma 4.57% | HCT-116 colon 4.63%
inactive: T-47D breast 24.1% | BT-549 breast 15.2% | SW-620 colon 10.4% | MCF7 breast 13.7% | HCC-2998 colon 41.8% | KM12 colon 12.1%

O=C(CN1C(=O)/C(=C/c2ccc(Cl)cc2)SC1=S)NCCCN1CCOCC1
inactive: T-47D breast 84.3% | BT-549 breast 102% | MDA-MB-435 melanoma 102% | SW-620 colon 102% | MCF7 breast 92.8% | HCT-116 colon 102% | HCC-2998 colon 102% | KM12 colon 104%

C#Cc1cccc(NC(=O)c2ccccc2NC(=O)C=C)c1
inactive: T-47D breast 76.6% [8.25 µM] | BT-549 breast 102% [8.25 µM] | MDA-MB-435 melanoma 103% [8.25 µM] | SW-620 colon 109% [8.25 µM] | MCF7 breast 82.4% [8.25 µM] | HCT-116 colon 102% [8.25 µM] | HCC-2998 colon 104% [8.25 µM] | KM12 colon 97.8% [8.25 µM]

COc1cc(C)c(C2C(C#N)=C(N)Oc3n[nH]c(-c4cccs4)c32)cc1C(C)C (centres undefined)
inactive: T-47D breast 84.4% | BT-549 breast 102% | MDA-MB-435 melanoma 105% | SW-620 colon 101% | MCF7 breast 91.5% | HCT-116 colon 103% | HCC-2998 colon 93.5% | KM12 colon 98.6%

CCOC(=O)c1cc(C(=O)c2ccc(O)c(O)c2)n2ccc(-c3ccn4c(C(=O)c5ccc(O)c(O)c5)cc(C(=O)OCC)c4c3)cc12
inactive: T-47D breast 77.4% | BT-549 breast 96% | MDA-MB-435 melanoma 99.9% | SW-620 colon 96.1% | MCF7 breast 99.1% | HCT-116 colon 98.2% | HCC-2998 colon 104% | KM12 colon 97%

c1csc(C2=NN3C(C2)c2ccccc2OC3c2ccncc2)c1 (centres undefined)
inactive: T-47D breast 93.2% | BT-549 breast 92.4% | MDA-MB-435 melanoma 99.6% | SW-620 colon 103% | MCF7 breast 77.3% | HCT-116 colon 102% | HCC-2998 colon 96.3% | KM12 colon 92.2%

COc1ccc(Nc2cc(C)nc(N3CCN(c4ccnc5cc(Cl)ccc45)CC3)n2)cc1
inactive: BT-549 breast 51.2% | SW-620 colon 25.4% | HCC-2998 colon 41.2% | KM12 colon 23.1%
active: T-47D breast 7.42% | MDA-MB-435 melanoma 2.27% | MCF7 breast 9.32% | HCT-116 colon 0.65%

COc1ccccc1NS(=O)(=O)c1ccc2oc(SC(C)C)nc2c1
inactive: T-47D breast 67.2% | BT-549 breast 87.6% | MDA-MB-435 melanoma 88.2% | SW-620 colon 102% | MCF7 breast 82.3% | HCT-116 colon 63.4% | HCC-2998 colon 26% | KM12 colon 98.7%

Cn1cc(-c2nonc2-c2c[nH]c3ccc(F)cc23)c2cccnc21
inactive: T-47D breast 16.2% | BT-549 breast 93.1% | MDA-MB-435 melanoma 62.3% | SW-620 colon 97.3% | MCF7 breast 23.5% | HCT-116 colon 90.9% | HCC-2998 colon 91.8% | KM12 colon 67.4%

COc1ccc(/C=C/c2nc3ccccc3nc2/C=C/c2ccc(OC)cc2)cc1
inactive: T-47D breast 78.1% | BT-549 breast 104% | MDA-MB-435 melanoma 88.4% | SW-620 colon 92.6% | MCF7 breast 80.9% | HCT-116 colon 89% | HCC-2998 colon 104% | KM12 colon 99.6%
